From PubChem BioAssay come the findings set out here.

A word on the inhibition: it is the change of the read-out against control, counted positive when it falls.

The structures appear in SMILES notation. Values without a mark were called inactive. Calls of active or inactive are those of the source.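 The calls were made as follows, unless noted: active = inhibition above 50%; inactive = the rest.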

The first assay can be described thus: antimalarial activity against Dd2 strain (AID 2302;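 active = growth inhibition above 50% at the single 2 µM test dose, taken to imply half-maximal potency below 2 µM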;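 also: 0% = DMSO untreated growth and 100% = chloroquine plus artemisinin killed control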). The settings on record: P. falciparum Dd2 in RBCs, LDH growth readout, 72 h; at 2 µM; hits give high values.
Take `OCCc1ccc(Nc2nccc(-c3nnc4ccccn34)n2)cc1`: the growth inhibition was 46%.

As for `COc1ccc(Cn2ccc3c4c(N)nc(N)nc4ccc32)cc1`, the growth inhibition was 93% (active).

On to `O=C(NCCSCc1c(F)cccc1Cl)c1cnc2c(c1)nc(-c1cnc(-c3ccccc3)[nH]1)n2CCc1cnc[nH]1`, for which the growth inhibition is 45%.

Take `O=C(CSc1nccn1C1CCCC1)Nc1cc(C(F)(F)F)ccc1Cl`: the growth inhibition was 94% (active).

Consider `OC(CNCc1ccccc1OCc1ccccc1)c1cccc(Br)c1` (stereo not given), for which the growth inhibition was 97% (active).

For `NC1CCN(Cc2cccc(-c3ccc(-c4nc5ccccc5[nH]4)s3)c2)C1` (stereo not given), the growth inhibition was 62% (active).

As to `CN1CCN(c2ccc(-c3cc(-c4ccncc4)c(-c4ccc(Cl)c(O)c4)o3)cc2)CC1`, the growth inhibition was 98% (active).

Take `CC(C)C1=C[C@H]2C[C@]3(C4OCCO4)[C@@H]4CC[C@@H](C)[C@H]4C[C@@]2(C(=O)OCC2COCO2)[C@]13C(=O)OC(c1ccccc1)c1ccccc1` (stereo not given in full): the growth inhibition is 96% (active).

Turning to `Cc1ccc(CNC(=O)[C@H](CCCN)Nc2nc(Nc3ccccc3)ncc2C)cc1`, the growth inhibition was -4%.

For `CCn1c(Sc2ccc([N+](=O)[O-])c(C#N)c2)nnc1-c1ccc(Cl)cc1`, the growth inhibition is 7%.

With `Cc1cccc(NC(=O)Nc2cccc(-c3ccc(-c4nc5ccc(C(F)(F)F)cc5[nH]4)cc3)c2)c1`, the growth inhibition is 94% (active).

On to `CN1CCCC(CN2CCN(Cc3cccc(-c4ccc(-c5nc6ccc(F)cc6[nH]5)cc4)c3)CC2)C1` (stereo not given), for which the growth inhibition was 100% (active).

Turning to `CN1CCC(N2CCN(CCOc3cc(NC(=O)/C=C/c4ccccc4Cl)ccc3Br)CC2)CC1`, the growth inhibition was 99% (active).

On to `Cc1nc(N)nc(N)c1OCc1cccc2ccccc12`, for which the growth inhibition was 11%.

On to `CN(C1CCC(NC(=O)/C=C/c2ccccc2)CC1)C1CC2(CCN(C(=O)OC(C)(C)C)CC2)c2ccccc21` (stereo not given), for which the growth inhibition was 95% (active).

For `O=C(Oc1ccc(C2CNCCc3c2cc(OC(=O)c2ccc(O)cc2)c(OC(=O)c2ccc(O)cc2)c3Cl)cc1)c1ccc(O)cc1` (stereo not given), the growth inhibition is 60% (active).

As for `Nc1ccc2[nH]cc(C3CCN(CCC4CCN(C(=O)/C=C/c5ccc(Cl)c(Cl)c5)CC4)CC3)c2n1`, the growth inhibition is 78% (active).

Regarding `COc1cc(N(C)Cc2cnc3nc(N)nc(N)c3n2)cc(OC)c1OC`, the growth inhibition was 2%.

For `COc1ccc2ncn(-c3ccc(C(N)=O)c(OCc4ccccc4C(F)(F)F)c3)c2c1`, the growth inhibition is 100% (active).

As for `Oc1ccc(CCNc2nc(NCc3ccccc3-c3cccc(Cl)c3)nc(N3CCNCC3)n2)cc1`, the growth inhibition is 11%.

Take `NC1CCCN(Cc2ccc(-c3ccc(-c4nc5ccccc5[nH]4)s3)cc2)C1` (stereo not given): the growth inhibition was 99% (active).

Turning to `CCCc1ccc(NC(=O)c2cccc(CN3CCCN(Cc4cccc(C#N)c4)CC3)c2)cc1`, the growth inhibition was 0%.

`CN(C)CCOc1ccc(-c2cc(-c3ccc(Cl)c(O)c3)c(-c3ccncc3)[nH]2)cc1`: the growth inhibition is 92% (active).

As to `COc1ccc(CC(=O)Nc2ccc(-c3cccc(-c4nc5c(C)cccc5[nH]4)c3)cc2)cc1O`, the growth inhibition is 30%.

On to `COc1cccc(OC)c1OCCCOc1c(C)nc(N)nc1N`, for which the growth inhibition was -1%.

In the case of `c1csc(-c2nc(NCC3CCCO3)ncc2-c2ccsc2)n1` (stereo not given), the growth inhibition was 83% (active).

On to `COc1ccccc1C1CCN(CCN2CCC(NC(=O)c3ccc(-c4ccc(C#N)cc4)cc3)CC2)CC1`, for which the growth inhibition is 42%.

`CCCCCN1CCCC(NS(=O)(=O)c2ccc(C(=O)Nc3cccc(C(F)(F)F)c3)cc2)C1` (stereo not given): the growth inhibition was 3%.

In the case of `CCCCc1ccc(-c2c(N)nc(N)nc2CC)cc1`, the growth inhibition was 0%.

With `Cc1cc2c(/C=C/C(=O)NC3CCC(CCN4CCc5ccc(C#N)cc5CC4)CC3)cccc2[nH]1` (stereo not given), the growth inhibition is 39%.

As to `O=C(Nc1ccc(Cl)c(Cl)c1)N1CCC(CNCc2cccc([N+](=O)[O-])c2)CC1`, the growth inhibition was 6%.

As for `CN1CCCc2ccc(NC(=O)Nc3ccc(Cl)c(Cl)c3)cc2C1`, the growth inhibition was 22%.

Consider `Cc1ccc(Cn2ncc(N3C[C@@H](C)N[C@@H](C)C3)c(Cl)c2=O)cc1NC(=O)Nc1ccc(-c2ccccc2)cc1`, for which the growth inhibition was 29%.

Turning to `Cc1cc(NN=Cc2ccc(Cl)cc2)c2ccc(F)cc2n1`, the growth inhibition is 87% (active).

For the molecule `CCc1nc(N)nc(N)c1-c1ccc(C(C)(C)C)cc1`, the growth inhibition is -5%.

In the case of `Cc1nn(-c2ccnc3cc(Cl)ccc23)c(C)c1C(=O)NCc1cc(Cl)cc(Cl)c1`, the growth inhibition was 53% (active).

For the molecule `Cc1nc(Nc2ccc(C)c(Cl)c2)c2c(C)noc2n1`, the growth inhibition was 72% (active).

Consider `Cc1onc(-c2ccccc2)c1-c1nc(NC2CCCC(C)C2)no1` (stereo not given), for which the growth inhibition is 46%.

On to `O=C(N[C@H]1CCN(CCc2ccc(O[C@H]3CCNC3)c(Cl)c2)C1)c1ccc(Cl)c(Cl)c1`, for which the growth inhibition is -1%.

Consider `FC(F)(F)COc1c(CCNCCCCNCCc2ccc3ccccc3c2OCC(F)(F)F)ccc2ccccc12`, for which the growth inhibition was 97% (active).

A further assay in a line: human hepatoma cell viability loss – ATP luminescence, cytotoxicity control for P. falciparum antimalarial project, primary screen (AID 2303).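 Also: 0% = DMSO wells and 100% = digitonin-killed cells.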 The settings on record: HepG2 viability, 24-48 h, at 10 µM, hits give high values.
Regarding `OCCc1ccc(Nc2nccc(-c3nnc4ccccn34)n2)cc1`, the inhibition is 63% (active).

For `COc1ccc(Cn2ccc3c4c(N)nc(N)nc4ccc32)cc1`, the inhibition is 90% (active).

Regarding `O=C(NCCSCc1c(F)cccc1Cl)c1cnc2c(c1)nc(-c1cnc(-c3ccccc3)[nH]1)n2CCc1cnc[nH]1`, the inhibition was 10%.

Turning to `O=C(CSc1nccn1C1CCCC1)Nc1cc(C(F)(F)F)ccc1Cl`, the inhibition was -4%.

On to `OC(CNCc1ccccc1OCc1ccccc1)c1cccc(Br)c1` (stereo not given), for which the inhibition is -1%.

Take `NC1CCN(Cc2cccc(-c3ccc(-c4nc5ccccc5[nH]4)s3)c2)C1` (stereo not given): the inhibition is 36%.

Turning to `CN1CCN(c2ccc(-c3cc(-c4ccncc4)c(-c4ccc(Cl)c(O)c4)o3)cc2)CC1`, the inhibition was -13%.

In the case of `CC(C)C1=C[C@H]2C[C@]3(C4OCCO4)[C@@H]4CC[C@@H](C)[C@H]4C[C@@]2(C(=O)OCC2COCO2)[C@]13C(=O)OC(c1ccccc1)c1ccccc1` (stereo not given in full), the inhibition is 2%.

Turning to `Cc1ccc(CNC(=O)[C@H](CCCN)Nc2nc(Nc3ccccc3)ncc2C)cc1`, the inhibition was -1%.

Turning to `CCn1c(Sc2ccc([N+](=O)[O-])c(C#N)c2)nnc1-c1ccc(Cl)cc1`, the inhibition was 2%.

Consider `Cc1cccc(NC(=O)Nc2cccc(-c3ccc(-c4nc5ccc(C(F)(F)F)cc5[nH]4)cc3)c2)c1`, for which the inhibition is 44%.

In the case of `CN1CCCC(CN2CCN(Cc3cccc(-c4ccc(-c5nc6ccc(F)cc6[nH]5)cc4)c3)CC2)C1` (stereo not given), the inhibition is 78% (active).

For `CN1CCC(N2CCN(CCOc3cc(NC(=O)/C=C/c4ccccc4Cl)ccc3Br)CC2)CC1`, the inhibition was 36%.

Consider `Cc1nc(N)nc(N)c1OCc1cccc2ccccc12`, for which the inhibition is 63% (active).

Regarding `CN(C1CCC(NC(=O)/C=C/c2ccccc2)CC1)C1CC2(CCN(C(=O)OC(C)(C)C)CC2)c2ccccc21` (stereo not given), the inhibition was 16%.

As for `O=C(Oc1ccc(C2CNCCc3c2cc(OC(=O)c2ccc(O)cc2)c(OC(=O)c2ccc(O)cc2)c3Cl)cc1)c1ccc(O)cc1` (stereo not given), the inhibition is -2%.

`Nc1ccc2[nH]cc(C3CCN(CCC4CCN(C(=O)/C=C/c5ccc(Cl)c(Cl)c5)CC4)CC3)c2n1`: the inhibition was 27%.

Turning to `COc1cc(N(C)Cc2cnc3nc(N)nc(N)c3n2)cc(OC)c1OC`, the inhibition is 32%.

For the molecule `COc1ccc2ncn(-c3ccc(C(N)=O)c(OCc4ccccc4C(F)(F)F)c3)c2c1`, the inhibition was 18%.

On to `Oc1ccc(CCNc2nc(NCc3ccccc3-c3cccc(Cl)c3)nc(N3CCNCC3)n2)cc1`, for which the inhibition is 15%.

On to `NC1CCCN(Cc2ccc(-c3ccc(-c4nc5ccccc5[nH]4)s3)cc2)C1` (stereo not given), for which the inhibition is 40%.

Turning to `CCCc1ccc(NC(=O)c2cccc(CN3CCCN(Cc4cccc(C#N)c4)CC3)c2)cc1`, the inhibition was 20%.

Take `CN(C)CCOc1ccc(-c2cc(-c3ccc(Cl)c(O)c3)c(-c3ccncc3)[nH]2)cc1`: the inhibition is 54% (active).

Turning to `COc1ccc(CC(=O)Nc2ccc(-c3cccc(-c4nc5c(C)cccc5[nH]4)c3)cc2)cc1O`, the inhibition is 6%.

For `COc1cccc(OC)c1OCCCOc1c(C)nc(N)nc1N`, the inhibition is 31%.

Regarding `c1csc(-c2nc(NCC3CCCO3)ncc2-c2ccsc2)n1` (stereo not given), the inhibition is -4%.

On to `COc1ccccc1C1CCN(CCN2CCC(NC(=O)c3ccc(-c4ccc(C#N)cc4)cc3)CC2)CC1`, for which the inhibition was 31%.

Take `CCCCCN1CCCC(NS(=O)(=O)c2ccc(C(=O)Nc3cccc(C(F)(F)F)c3)cc2)C1` (stereo not given): the inhibition is 30%.

For `CCCCc1ccc(-c2c(N)nc(N)nc2CC)cc1`, the inhibition was 63% (active).

With `Cc1cc2c(/C=C/C(=O)NC3CCC(CCN4CCc5ccc(C#N)cc5CC4)CC3)cccc2[nH]1` (stereo not given), the inhibition was 16%.

As for `O=C(Nc1ccc(Cl)c(Cl)c1)N1CCC(CNCc2cccc([N+](=O)[O-])c2)CC1`, the inhibition was 13%.

On to `CN1CCCc2ccc(NC(=O)Nc3ccc(Cl)c(Cl)c3)cc2C1`, for which the inhibition is -13%.

On to `Cc1ccc(Cn2ncc(N3C[C@@H](C)N[C@@H](C)C3)c(Cl)c2=O)cc1NC(=O)Nc1ccc(-c2ccccc2)cc1`, for which the inhibition is 51% (active).

On to `Cc1cc(NN=Cc2ccc(Cl)cc2)c2ccc(F)cc2n1`, for which the inhibition was 6%.

On to `CCc1nc(N)nc(N)c1-c1ccc(C(C)(C)C)cc1`, for which the inhibition is 27%.

`Cc1nn(-c2ccnc3cc(Cl)ccc23)c(C)c1C(=O)NCc1cc(Cl)cc(Cl)c1`: the inhibition was -10%.

With `Cc1nc(Nc2ccc(C)c(Cl)c2)c2c(C)noc2n1`, the inhibition was 0%.

On to `Cc1onc(-c2ccccc2)c1-c1nc(NC2CCCC(C)C2)no1` (stereo not given), for which the inhibition was 22%.

In the case of `O=C(N[C@H]1CCN(CCc2ccc(O[C@H]3CCNC3)c(Cl)c2)C1)c1ccc(Cl)c(Cl)c1`, the inhibition is 26%.

On to `FC(F)(F)COc1c(CCNCCCCNCCc2ccc3ccccc3c2OCC(F)(F)F)ccc2ccccc12`, for which the inhibition was 99% (active).
